Laboratory results reported in PubChem BioAssay (NCI).
About 83,000 compounds went through this panel and 20% of them were active in at least one assay; those are over-represented in the sample as a whole.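 Percent growth is the endpoint: 0 to 100 indicates growth inhibition (40 means 60% inhibition), 0 means no net growth, and negative values indicate cell death.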 Activity calls are given as the source filed them. How the source made its calls: active means growth percent below 10; inactive means the rest.

Assays:
Assay in all cases: NCI-60 one-dose screen, 48 h (100 = growth as untreated, 0 = no growth, -100 = all killed)
Details in all cases: 10 µM unless noted
HCT-15 colon = tested on: HCT-15 colon
HT29 colon = tested on: HT29 colon
SNB-75 CNS = tested on: SNB-75 CNS
SNB-19 CNS = tested on: SNB-19 CNS
U251 CNS = tested on: U251 CNS
PC-3 prostate = tested on: PC-3 prostate
SK-MEL-5 melanoma = tested on: SK-MEL-5 melanoma
UACC-62 melanoma = tested on: UACC-62 melanoma
LOX IMVI melanoma = tested on: LOX IMVI melanoma
SK-MEL-28 melanoma = tested on: SK-MEL-28 melanoma

Measured: growth

Fc1ccc(Nc2nc(Nc3ccc(-c4nc5ccccc5[nH]4)cc3)c3cn[nH]c3n2)cc1
inactive: SNB-75 CNS 83.3% | SNB-19 CNS 87.6% | U251 CNS 33.5% | PC-3 prostate 76.6% | SK-MEL-5 melanoma 78.8% | UACC-62 melanoma 84.9% | SK-MEL-28 melanoma 51.7%
active: HCT-15 colon -41.2% | HT29 colon -8.84% | LOX IMVI melanoma -64.6%

NC(N)=N/N=C(/c1ccccc1)c1ccc(N)cc1
inactive: HCT-15 colon 106% | HT29 colon 132% | SNB-75 CNS 122% | SNB-19 CNS 106% | U251 CNS 97.5% | PC-3 prostate 127% | SK-MEL-5 melanoma 101% | UACC-62 melanoma 91.2% | LOX IMVI melanoma 95% | SK-MEL-28 melanoma 150%

COc1cc2c(cc1OC)-c1ccc3cc4c(cc3c1N(CCN(C)C)C2)OCO4
active: HT29 colon -45.8% | SNB-75 CNS -5.56% | SNB-19 CNS 8.26% | U251 CNS -42.9% | PC-3 prostate 0.178% | SK-MEL-5 melanoma -10.9% | UACC-62 melanoma 3.42% | LOX IMVI melanoma -83.2%
inactive: HCT-15 colon 56.7% | SK-MEL-28 melanoma 43.7%

Nc1c(C(=O)c2ccc(Cl)s2)sc2nc3c(cc12)CCCC3
inactive: HCT-15 colon 107% | HT29 colon 94.2% | SNB-75 CNS 103% | SNB-19 CNS 105% | U251 CNS 97.8% | PC-3 prostate 88.4% | SK-MEL-5 melanoma 96.8% | UACC-62 melanoma 106% | LOX IMVI melanoma 96.8% | SK-MEL-28 melanoma 119%

Cc1ccc(NSc2ccccc2[N+](=O)[O-])cc1
active: HT29 colon 5.05%
inactive: HCT-15 colon 27% | SNB-75 CNS 10.1% | SNB-19 CNS 38.1% | U251 CNS 21.1% | PC-3 prostate 18% | SK-MEL-5 melanoma 13.6% | UACC-62 melanoma 28.6% | LOX IMVI melanoma 35% | SK-MEL-28 melanoma 63.7%

COc1ccc(/C(C)=N/NS(=O)(=O)c2ccc(C)cc2)cc1OC
inactive: HCT-15 colon 103% | HT29 colon 109% | SNB-75 CNS 108% | SNB-19 CNS 107% | U251 CNS 99.6% | PC-3 prostate 91.6% | SK-MEL-5 melanoma 103% | UACC-62 melanoma 105% | LOX IMVI melanoma 93.1% | SK-MEL-28 melanoma 123%

CCN(CC)c1ccc(Nc2ccc(CC(=O)c3ccccc3)cc2)cc1
inactive: HCT-15 colon 88.7% | HT29 colon 75.8% | SNB-75 CNS 91.1% | SNB-19 CNS 80.8% | U251 CNS 56.2% | PC-3 prostate 39.9% | SK-MEL-5 melanoma 79.9% | UACC-62 melanoma 78.5% | LOX IMVI melanoma 91.3% | SK-MEL-28 melanoma 98.5%

O=C(Nc1ccc(N2CCCCC2)c(Cl)c1)c1ccc(Br)o1
active: SK-MEL-5 melanoma -96.8% | UACC-62 melanoma -40.2% | LOX IMVI melanoma 2.04%
inactive: HCT-15 colon 61.1% | HT29 colon 73.7% | SNB-75 CNS 60.7% | SNB-19 CNS 78.3% | U251 CNS 68.5% | PC-3 prostate 58% | SK-MEL-28 melanoma 39.6%

Clc1ccc(-c2nnc(-c3ccco3)o2)cc1
inactive: HCT-15 colon 112% | HT29 colon 105% | SNB-75 CNS 89.1% | SNB-19 CNS 90.6% | U251 CNS 98.7% | PC-3 prostate 96.7% | SK-MEL-5 melanoma 108% | UACC-62 melanoma 93.9% | LOX IMVI melanoma 97.8% | SK-MEL-28 melanoma 125%

C=C(C=O)[C@@H]1CC=C(C=O)CC1
active: HCT-15 colon -12% | U251 CNS -8.31% | SK-MEL-5 melanoma -41.1% | UACC-62 melanoma -21.6% | LOX IMVI melanoma -0.188% | SK-MEL-28 melanoma -43.3%
inactive: HT29 colon 13.2% | SNB-75 CNS 32.9% | SNB-19 CNS 55% | PC-3 prostate 15.3%

O=C(/C=C/c1ccccc1)c1ccc2ccccc2c1
inactive: HCT-15 colon 48.5% | HT29 colon 54.7% | SNB-75 CNS 107% | SNB-19 CNS 99.3% | U251 CNS 93.2% | PC-3 prostate 90.1% | SK-MEL-5 melanoma 92% | UACC-62 melanoma 92.6% | LOX IMVI melanoma 89.3% | SK-MEL-28 melanoma 108%

CS(=O)(=O)c1ccc(-c2nc3cc(Cl)ccc3n2CC(=O)N/N=C/c2ccc(Cl)cc2)cc1
inactive: HCT-15 colon 72.6% | HT29 colon 36.2% | SNB-75 CNS 42.1% | SNB-19 CNS 51.3% | U251 CNS 30.5% | PC-3 prostate 45.5% | SK-MEL-5 melanoma 23.1% | UACC-62 melanoma 56.2% | LOX IMVI melanoma 30.7% | SK-MEL-28 melanoma 43.6%

COc1cc2c(c(OC)c1OC)C(=O)/C(=C/c1cc(C)c(O)c(C)c1)S2
inactive: HCT-15 colon 25.4% | HT29 colon 82.4% | SNB-19 CNS 39.2% | U251 CNS 33% | PC-3 prostate 30.9% | UACC-62 melanoma 50.8% | LOX IMVI melanoma 26.4% | SK-MEL-28 melanoma 59.3%
active: SNB-75 CNS 4.46% | SK-MEL-5 melanoma 4.33%

Oc1ccccc1-c1nc2ccccn2c1NCCN1CCOCC1
inactive: HCT-15 colon 99.4% | HT29 colon 93.8% | SNB-75 CNS 80.2% | SNB-19 CNS 99.7% | U251 CNS 97% | PC-3 prostate 87.4% | SK-MEL-5 melanoma 98.7% | UACC-62 melanoma 95.3% | LOX IMVI melanoma 94.4% | SK-MEL-28 melanoma 94.4%

Nc1ccc(CCCCc2ccccc2)c(Cl)c1
inactive: HCT-15 colon 89% | HT29 colon 96.3% | SNB-75 CNS 75.2% | SNB-19 CNS 94.6% | U251 CNS 77.7% | PC-3 prostate 90.1% | SK-MEL-5 melanoma 96.4% | UACC-62 melanoma 93.4% | LOX IMVI melanoma 99.2% | SK-MEL-28 melanoma 98.8%

CCNCCNc1cc(-c2ccc(Cl)cc2)c(C#N)c2nc3ccccc3n12
inactive: SNB-19 CNS 36% | PC-3 prostate 27.2%
active: HCT-15 colon -78.5% | HT29 colon -32.2% | SNB-75 CNS -76.6% | U251 CNS -53.2% | SK-MEL-5 melanoma -99.4% | UACC-62 melanoma -82.7% | LOX IMVI melanoma -77.4% | SK-MEL-28 melanoma -90.2%

N#Cc1c(Oc2ccc([N+](=O)[O-])cc2)nc2sc3cc(Cl)ccc3n2c1=N
inactive: HCT-15 colon 102% | HT29 colon 33.4% | SNB-75 CNS 29.7% | SNB-19 CNS 74.8% | U251 CNS 75.9% | PC-3 prostate 76.7% | SK-MEL-5 melanoma 58.1% | UACC-62 melanoma 79.3% | LOX IMVI melanoma 92.1% | SK-MEL-28 melanoma 84.1%

Cn1nnnc1-c1ccc(N)cc1
inactive: HCT-15 colon 98.9% | HT29 colon 95% | SNB-75 CNS 88.4% | SNB-19 CNS 105% | U251 CNS 100% | PC-3 prostate 93.9% | SK-MEL-5 melanoma 102% | UACC-62 melanoma 99.7% | LOX IMVI melanoma 95.1% | SK-MEL-28 melanoma 103%

C=C1C(=O)O[C@H]2[C@H]1CC/C(COC(=O)/C=C/C(=O)NCc1ccc(Cn3c(=O)sn(-c4ccccc4)c3=O)cc1)=C\CC[C@@]1(C)O[C@@H]21
active: HT29 colon -46.6% | SK-MEL-5 melanoma -27.8% | UACC-62 melanoma -80.8% | LOX IMVI melanoma -85.2% | SK-MEL-28 melanoma -40.1%
inactive: HCT-15 colon 32.9% | SNB-75 CNS 70.7% | SNB-19 CNS 61.8% | U251 CNS 20.7% | PC-3 prostate 57.1%

O=c1[nH]nc(-c2ccc(Cl)cc2)cc1Cc1ccccc1
inactive: HCT-15 colon 103% | HT29 colon 108% | SNB-75 CNS 88.3% | SNB-19 CNS 101% | U251 CNS 92.5% | PC-3 prostate 90.9% | SK-MEL-5 melanoma 105% | UACC-62 melanoma 79.3% | LOX IMVI melanoma 93.4% | SK-MEL-28 melanoma 114%

CO[C@H]1/C=C/O[C@@]2(C)Oc3c(C)c(O)c4c(c3C2=O)C(=O)C(/C=N/N(c2ccccc2)c2ccccc2)=C(NC(=O)/C(C)=C\C=C\[C@H](C)[C@H](O)[C@@H](C)[C@@H](O)[C@@H](C)[C@H](OC(C)=O)[C@@H]1C)C4=O
inactive: SNB-75 CNS 19.6% | SNB-19 CNS 19.1%
active: HCT-15 colon -20.3% | HT29 colon -12.7% | U251 CNS -72.7% | PC-3 prostate -2.79% | SK-MEL-5 melanoma -88.2% | UACC-62 melanoma -71.1% | LOX IMVI melanoma -81.1% | SK-MEL-28 melanoma -58.3%

O=C(/C=C/C12c3ccccc3C(c3ccccc31)C1C(=O)NC(=O)C12)c1ccccc1 (stereo not given)
inactive: HCT-15 colon 20% | HT29 colon 18.3% | SNB-19 CNS 32.9% | U251 CNS 25.6% | PC-3 prostate 29.9% | SK-MEL-5 melanoma 28.8% | UACC-62 melanoma 36.3% | SK-MEL-28 melanoma 44.7%
active: SNB-75 CNS -2.11% | LOX IMVI melanoma 2.81%

Cc1ccc(-n2nnc(C3=NCCc4c3[nH]c3ccc(Cl)cc43)c2C)cc1
inactive: HCT-15 colon 65.8% | HT29 colon 74.4% | SNB-75 CNS 103% | SNB-19 CNS 83.3% | U251 CNS 80% | PC-3 prostate 62.1% | SK-MEL-5 melanoma 79.1% | UACC-62 melanoma 30.5% | LOX IMVI melanoma 63% | SK-MEL-28 melanoma 100%

CN(C)c1ccc2cc(-c3ccccc3F)c(N)nc2c1
active: HT29 colon 1.79% | SK-MEL-5 melanoma -18.8%
inactive: HCT-15 colon 37.4% | SNB-75 CNS 11.3% | SNB-19 CNS 55.1% | U251 CNS 16.8% | PC-3 prostate 31.6% | UACC-62 melanoma 40.2% | LOX IMVI melanoma 33.4% | SK-MEL-28 melanoma 58%

C=CCOc1cccc(/C=C2\SC(=Nc3ccc(O)cc3)NC2=O)c1
active: SNB-75 CNS -18.6% | SK-MEL-5 melanoma -39% | LOX IMVI melanoma 8.94%
inactive: HCT-15 colon 10.1% | HT29 colon 11.7% | SNB-19 CNS 30.9% | U251 CNS 13.1% | PC-3 prostate 13.9% | UACC-62 melanoma 34.7% | SK-MEL-28 melanoma 69.7%

C[C@@H]1C(=O)N(C[C@H](Cc2ccccc2)N(Cc2ccccc2)Cc2ccccc2)[C@]1(Cc1ccccc1)C(=O)OC(C)(C)C
inactive: HCT-15 colon 70.9% | HT29 colon 46.4% | SNB-75 CNS 71.3% | SNB-19 CNS 66.9% | U251 CNS 49.2% | PC-3 prostate 27.9% | SK-MEL-5 melanoma 45.5% | UACC-62 melanoma 60.6% | LOX IMVI melanoma 62.8% | SK-MEL-28 melanoma 92%

COc1cc(/C=C/C(=O)c2cccc(-n3cc(-c4ccccc4)[nH]c3=O)c2)cc(OC)c1OC
inactive: SNB-75 CNS 34.2% | SNB-19 CNS 20.2%
active: HCT-15 colon 0.0594% | HT29 colon -72% | U251 CNS -78.6% | PC-3 prostate 7.64% | SK-MEL-5 melanoma -90.1% | UACC-62 melanoma -86.3% | LOX IMVI melanoma -85.2% | SK-MEL-28 melanoma -48.4%
